From PubChem BioAssay come the findings set out here.

By inhibition is commonly meant the drop in the measured response relative to a control, in per cent.

A number with no mark means an inactive call. For some assays here: Measured potencies and affinities stand elsewhere. Active and inactive are the calls of the source. Unless noted, the rule behind the calls is not given here.

A short description of test [1]: antimalarial activity against Dd2 strain (AID 2302;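 active = growth inhibition above 50% at the single 2 µM test dose, taken to imply half-maximal potency below 2 µM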;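 note: 0% = DMSO untreated growth and 100% = chloroquine plus artemisinin killed control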). Particulars: P. falciparum Dd2 in RBCs, LDH growth readout, 72 h; at 2 µM; active compounds read high.
Test [2] in a line: HepG2 cytotoxicity, primary screen, cytotoxicity control for P. falciparum antimalarial project, cell-based, ATP luminescence (AID 2303;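 active = inhibition above 50%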;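 note: 0% = DMSO wells and 100% = digitonin-killed cells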). As to conditions: HepG2 viability, 24-48 h, at 10 µM, active compounds read high.
Test [3] addresses L-lactate dehydrogenase (Plasmodium falciparum (isolate CDC / Honduras)) (UniProt Q27743). The experiment in a line: PfLDH activity inhibition – cell lysate, 3D7 strain, counter-screen for P. falciparum growth inhibition project (AID 2304).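 Note: 0% = vehicle and 100% = reference inhibitor.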 Particulars: P. falciparum 3D7 crude extract, LDH APAD/NBT absorbance; at 2 µM; active compounds read high.
A short description of test [4]: inhibition of 3D7 malaria parasite growth – strain 3D7 (AID 2306).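 Note: 0% = DMSO wells and 100% = chloroquine plus artemisinin control wells.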 As to conditions: P. falciparum 3D7 erythrocytic growth, LDH absorbance, 72 h; at 2 µM; active compounds read high.
Test [5] concerns the target Calcium-dependent protein kinase 1 (Plasmodium falciparum (isolate 3D7)) (UniProt P62344). The test can be described thus: PfCDPK1 kinase inhibitors, biochemical, TCAMS library (AID 1159585; cut-off not given, nearly all actives have IC50 up to about 0.98 µM;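 note: inhibitors leave more ATP so luminescence rises with inhibition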). Particulars: recombinant PfCDPK1, Kinase-Glo ATP depletion luminescence. Background: In Kinase-Glo more light means more ATP remaining.
Test [6] concerns the target Plasmodium falciparum protein kinase 6 (PK6, PF3D7_1337100) (UniProt Q8IDW1). The experiment in a line: PfPK6 kinase inhibitors, biochemical, TCAMS library (AID 1159586). As to conditions: recombinant PfPK6, Kinase-Glo ATP depletion luminescence.
Test [7] has as its target Protein kinase 7 (PK7), Plasmodium falciparum 3D7 (PF3D7_0213400) (UniProt Q7YTF7). The experiment in a line: inhibition of Plasmodium PK7 catalytic activity – biochemical, TCAMS antimalarial set, Kinase-Glo luminescence (AID 1159587). Particulars: recombinant PfPK7, Kinase-Glo ATP depletion luminescence.
The target of test [8] is Calcium-dependent protein kinase 4 (Plasmodium falciparum (isolate 3D7)) (UniProt Q8IBS5). The experiment in a line: PfCDPK4 kinase inhibitors, biochemical, TCAMS library (AID 1159588; cut-off not given, nearly all actives have IC50 up to about 0.91 µM). Particulars: recombinant PfCDPK4, Kinase-Glo ATP depletion luminescence.
Sequence of Calcium-dependent protein kinase 4 (Plasmodium falciparum (isolate 3D7)) (Q8IBS5 whole entry, looked up): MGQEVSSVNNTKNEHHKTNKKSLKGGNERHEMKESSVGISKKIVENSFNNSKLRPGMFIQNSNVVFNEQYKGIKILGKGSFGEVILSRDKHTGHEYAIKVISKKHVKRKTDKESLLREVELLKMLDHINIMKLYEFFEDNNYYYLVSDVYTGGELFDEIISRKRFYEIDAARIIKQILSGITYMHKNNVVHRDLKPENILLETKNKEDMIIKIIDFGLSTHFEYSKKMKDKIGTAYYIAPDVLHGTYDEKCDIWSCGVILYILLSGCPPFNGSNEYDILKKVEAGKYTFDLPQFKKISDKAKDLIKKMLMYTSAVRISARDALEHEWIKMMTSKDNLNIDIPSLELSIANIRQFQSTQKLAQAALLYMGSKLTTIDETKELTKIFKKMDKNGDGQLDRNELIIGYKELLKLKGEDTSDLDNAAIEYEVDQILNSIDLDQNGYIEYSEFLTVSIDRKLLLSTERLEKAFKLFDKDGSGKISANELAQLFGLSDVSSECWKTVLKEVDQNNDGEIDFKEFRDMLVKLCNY

Sequence of Plasmodium falciparum protein kinase 6 (PK6, PF3D7_1337100) (Q8IDW1 1-305): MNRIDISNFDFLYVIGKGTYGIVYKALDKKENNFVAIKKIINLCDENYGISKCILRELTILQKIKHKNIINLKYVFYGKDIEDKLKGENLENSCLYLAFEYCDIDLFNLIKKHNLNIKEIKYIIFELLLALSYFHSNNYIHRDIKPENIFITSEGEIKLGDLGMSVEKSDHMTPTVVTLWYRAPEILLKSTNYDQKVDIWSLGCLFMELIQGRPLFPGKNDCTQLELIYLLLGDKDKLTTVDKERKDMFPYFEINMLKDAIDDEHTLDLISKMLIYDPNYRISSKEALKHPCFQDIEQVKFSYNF
Sequence of L-lactate dehydrogenase (Plasmodium falciparum (isolate CDC / Honduras)) (Q27743 whole entry, looked up): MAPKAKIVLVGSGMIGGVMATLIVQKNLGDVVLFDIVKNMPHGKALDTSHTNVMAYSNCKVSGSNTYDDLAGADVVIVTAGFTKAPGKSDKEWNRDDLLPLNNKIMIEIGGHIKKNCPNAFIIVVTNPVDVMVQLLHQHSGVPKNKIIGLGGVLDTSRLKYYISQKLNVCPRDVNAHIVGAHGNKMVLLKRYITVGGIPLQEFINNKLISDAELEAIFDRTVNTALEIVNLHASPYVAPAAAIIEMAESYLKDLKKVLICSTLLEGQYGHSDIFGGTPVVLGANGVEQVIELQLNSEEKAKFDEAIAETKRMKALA
Sequence of Protein kinase 7 (PK7), Plasmodium falciparum 3D7 (PF3D7_0213400) (Q7YTF7 1-343): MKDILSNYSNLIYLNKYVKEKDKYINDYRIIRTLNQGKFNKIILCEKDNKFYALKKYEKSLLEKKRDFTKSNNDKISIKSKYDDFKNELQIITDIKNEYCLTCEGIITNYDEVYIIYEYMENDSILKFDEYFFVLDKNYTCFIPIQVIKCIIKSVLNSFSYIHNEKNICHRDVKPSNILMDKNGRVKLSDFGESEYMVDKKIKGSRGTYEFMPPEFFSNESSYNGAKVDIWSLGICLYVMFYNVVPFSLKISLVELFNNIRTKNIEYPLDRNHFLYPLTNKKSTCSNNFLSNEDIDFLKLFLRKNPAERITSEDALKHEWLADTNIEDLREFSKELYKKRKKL
Sequence of Calcium-dependent protein kinase 1 (Plasmodium falciparum (isolate 3D7)) (P62344 whole entry, looked up): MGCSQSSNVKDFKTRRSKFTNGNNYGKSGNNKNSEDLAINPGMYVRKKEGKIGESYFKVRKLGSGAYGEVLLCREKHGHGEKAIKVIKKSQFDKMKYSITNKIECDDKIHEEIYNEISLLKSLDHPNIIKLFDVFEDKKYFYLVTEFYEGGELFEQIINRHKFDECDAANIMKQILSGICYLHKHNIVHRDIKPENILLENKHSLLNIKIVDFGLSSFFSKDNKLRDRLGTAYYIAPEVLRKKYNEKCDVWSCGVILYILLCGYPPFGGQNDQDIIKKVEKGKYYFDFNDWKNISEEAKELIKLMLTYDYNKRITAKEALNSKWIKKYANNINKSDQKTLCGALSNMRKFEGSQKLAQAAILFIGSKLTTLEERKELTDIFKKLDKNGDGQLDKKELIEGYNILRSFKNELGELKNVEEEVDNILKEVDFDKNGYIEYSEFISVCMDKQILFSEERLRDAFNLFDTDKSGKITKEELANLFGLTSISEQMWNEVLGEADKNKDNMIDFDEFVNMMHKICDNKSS

In the case of `Cc1nn(-c2ccccc2)nc1C(=O)NC1CCN(CCNC(=O)c2ccc(Cl)c(Cl)c2)CC1`, the growth inhibition was 5% in test [1] and 89% (active) in test [4]. Besides, the inhibition was 15% in test [2] and 0% in test [3]. Besides, the outcome in test [5], in test [6], in test [7] and in test [8] was inactive.
Regarding `CC(C)CN(C)c1ncnc2c1nc(-c1cncc(C#N)c1)n2CCNCc1ccccc1`, the growth inhibition was 2% in test [1] and 86% (active) in test [4]. For the same molecule, the inhibition in test [2] was 4%; in test [3] it was 0%. For the same molecule, the outcome in test [5], in test [6], in test [7] and in test [8] was inactive.
`CC(=O)Nc1cc(C(=O)Nc2cccc(-c3cccc(-c4nc5ccc(C(F)(F)F)cc5[nH]4)c3)c2)ccc1C`: the growth inhibition in test [1] is 43%; in test [4], 97% (active). Also, the inhibition is 56% (active) in test [2] and -4% in test [3]. Further, the result in test [5], in test [6], in test [7] and in test [8] was inactive.
As to `O=C(/C=C/c1ccc(Cl)c(Cl)c1)NCC(CCCN1CCC(c2c[nH]c3ccccc23)CC1)c1ccccc1` (configuration not stated), the growth inhibition in test [1] was 46%; in test [4], 100% (active). Besides, the values for the inhibition in test [2] and in test [3] were 98% (active) and 3%, respectively. Also, the outcome in test [5], in test [6], in test [7] and in test [8] was inactive.
`CCCCCN1CCCC(CNS(=O)(=O)c2ccc(C(=O)Nc3ccc(C(F)(F)F)cc3)cc2)C1` (configuration not stated): the growth inhibition was -9% in test [1] and 94% (active) in test [4]. The figures for the inhibition in test [2] and in test [3] were 51% (active) and -2%, respectively. Further, the outcome in test [5], in test [6], in test [7] and in test [8] was inactive.
For the molecule `COc1cccc(-c2c(C#N)c(N)nc3c2c(C)nn3-c2ccccc2)c1O`, the growth inhibition in test [1] and in test [4] was 100% (active) each time. Also, the results for the inhibition in test [2] and in test [3] were 4% and 7%, respectively. In addition, the result in test [5], in test [6], in test [7] and in test [8] was inactive.
Regarding `Cc1ccc2nc(C)cc(NN=Cc3cccc(Cl)c3)c2c1`, the growth inhibition in test [1] is 98% (active); in test [4], 102% (active). Also, the results for the inhibition in test [2] and in test [3] were 12% and 2%, respectively. The outcome in test [5], in test [6], in test [7] and in test [8] was inactive.
In the case of `CC(C)c1ccc2c(c1)c(SC(C)(C)C)c(CC(C)(C)C#N)n2Cc1ccc(Cl)cc1`, the figures for the growth inhibition in test [1] and in test [4] were 95% (active) and 96% (active), respectively. Also, the inhibition is -3% in test [2] and 8% in test [3]. Moreover, the result in test [5], in test [6], in test [7] and in test [8] was inactive.
In the case of `O=C(Cc1ccc(NC(=O)c2ccc(O)c(-c3ccc(Cl)c(Cl)c3)c2)cc1)NCCc1ccc(Cl)c(Cl)c1`, the results for the growth inhibition in test [1] and in test [4] were 88% (active) and 99% (active), respectively. Further, the inhibition in test [2] is -6%; in test [3], 2%. Moreover, the outcome in test [5], in test [6], in test [7] and in test [8] was inactive.
Regarding `COc1ccc2nccc([C@@H](O)CN3CCC(NCC(=O)Nc4cc(F)cc(F)c4)CC3)c2n1`, the figures for the growth inhibition in test [1] and in test [4] were 28% and 89% (active), respectively. Besides, the figures for the inhibition in test [2] and in test [3] were 18% and -8%, respectively. For the same molecule, the outcome in test [5], in test [6], in test [7] and in test [8] was inactive.
In the case of `CCCCc1cc(O)c2c(c1)OC(C)(C)C=C2C1=CCN(Cc2ccccc2)CC1`, the growth inhibition was 3% in test [1] and 98% (active) in test [4]. Moreover, the inhibition in test [2] was 9%; in test [3], -5%. Also, the outcome in test [5], in test [6], in test [7] and in test [8] was inactive.
Turning to `CN1CCC(Oc2ccc(CN3CC[C@H](NC(=O)c4ccc(Cl)c(Cl)c4)C3)c3ccccc23)C1` (some centres not stated), the results for the growth inhibition in test [1] and in test [4] were 82% (active) and 100% (active), respectively. For the same molecule, the inhibition in test [2] was 52% (active); in test [3], 3%. Further, the outcome in test [5], in test [6], in test [7] and in test [8] was inactive.
On to `FC(F)(F)COc1ccc2ccccc2c1CNCCCCCCNCc1c(OCC(F)(F)F)ccc2ccccc12`, for which the growth inhibition in test [1] was 95% (active); in test [4] it was 101% (active). The figures for the inhibition in test [2] and in test [3] were 99% (active) and 2%, respectively. Further, the outcome in test [5], in test [6], in test [7] and in test [8] was inactive.
With `CC(C)C[C@@H](C(=O)Nc1ccc(Cc2ccc(NC(=O)[C@H](CC(C)C)N(C)C(=O)OC(C)(C)C)cc2)cc1)N(C)C(=O)OC(C)(C)C`, the growth inhibition is 57% (active) in test [1] and 92% (active) in test [4]. In addition, the values for the inhibition in test [2] and in test [3] were 17% and 2%, respectively. The outcome in test [5], in test [6], in test [7] and in test [8] was inactive.
With `CN1CCN(c2ccc3nc(-c4ccc(Cc5cc(Cl)ccc5OCc5ccccc5)o4)[nH]c3c2)CC1`, the growth inhibition in test [1] is 79% (active); in test [4], 102% (active). Also, the inhibition in test [2] was 27%; in test [3] it was 2%. The result in test [5], in test [6], in test [7] and in test [8] was inactive.
For `COc1ccc(N2CCc3c(-c4cccc5cnccc45)cc(C)nc32)c(C)c1`, the growth inhibition in test [1] was -12%; in test [4], 96% (active). Besides, the values for the inhibition in test [2] and in test [3] were 20% and 0%, respectively. In addition, the result in test [5], in test [6], in test [7] and in test [8] was inactive.
As to `Nc1nc(N)c2c(ccc3c2ccn3CC2CC2)n1`, the growth inhibition was 3% in test [1] and 96% (active) in test [4]. Also, the results for the inhibition in test [2] and in test [3] were 46% and -4%, respectively. Moreover, the outcome in test [5], in test [6], in test [7] and in test [8] was inactive.
Consider `CC(C)Cc1nc(N)nc(N)c1-c1ccc(Cl)cc1`, for which the growth inhibition in test [1] is 3%; in test [4], 96% (active). For the same molecule, the values for the inhibition in test [2] and in test [3] were 5% and 6%, respectively. The outcome in test [5], in test [6], in test [7] and in test [8] was inactive.
Turning to `c1ccc(-n2ncc(CNCc3ccc(-c4cccc(-c5nc6ccccc6[nH]5)c4)cc3)n2)cc1`, the growth inhibition in test [1] is 9%; in test [4], 94% (active). The figures for the inhibition in test [2] and in test [3] were 21% and 3%, respectively. Also, the result in test [5], in test [6], in test [7] and in test [8] was inactive.
